Common to all, as to test: NCI-60 one-dose screen, 48 h (100 = growth as untreated, 0 = no growth, -100 = all killed)
Holding throughout (conditions): 10 µM unless noted

For experiment [1], the system named is NCI-H23 lung.
Experiment [2] concerns NCI-H226 lung.
Experiment [3] deals with NCI-H322M lung.
Experiment [4] has as its system HOP-62 NSCLC.
The subject of experiment [5] is NCI-H460 lung.
For experiment [6], the system named is HOP-92 NSCLC.
Experiment [7] concerns NCI-H522 lung.
The test system of experiment [8] is A549/ATCC NSCLC.
The subject of experiment [9] is 786-0 renal.
The test system of experiment [10] is COLO 205 colon.
Experiment [11] concerns DU-145 prostate.
In experiment [12] the test system is K-562 leukemia.
Experiment [13] has as its system MALME-3M melanoma.
Experiment [14] has as its system MDA-MB-231 breast.
Experiment [15] relates to RXF 393 renal.
Experiment [16] concerns SF-268 CNS.
Experiment [17] deals with SF-295 CNS.
The subject of experiment [18] is SF-539 CNS.
The test system of experiment [19] is UACC-257 melanoma.
For experiment [20], the system named is M14 melanoma.

This is an account of results in PubChem BioAssay (NCI).

The structures appear in SMILES notation. About 83,000 compounds went through this panel and 20% of them were active in at least one assay; those are over-represented in the sample as a whole.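 The endpoint reported here, percent growth, reads 100 for growth as untreated, 0 for no net growth and -100 for all cells dead.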 A number with no mark means an inactive call. Activity calls are given as the source filed them. Rule for the calls: active = growth percent below 10; inactive = the rest.

As for `C[C@@H](N)c1ccc(C(=O)Nc2ccnc3[nH]ccc23)cc1`, the growth was 45% in experiment [1]; 51% in experiment [2]; 41.5% in experiment [3]; 13.9% in experiment [4]; 47.9% in experiment [5]; 55.6% in [6]. Further, the growth in experiment [7] was 11%; in experiment [8], 14.8%; in [9], 33.2%; in [10] it was 5.34% (active); in [11], 52.3%; in experiment [12], 63.7%. Moreover, the growth was 75.1% in experiment [13]; 50% in experiment [14]; -18% (active) in [15]; 50.6% in experiment [16]; 61.5% in experiment [17]; 11.1% in experiment [18]. The growth in [19] was 68.9%; in experiment [20], 64.9%.

For the compound `Cc1cc(Oc2ccccc2)ccc1Nc1ncnc2ccc(-c3cnc(Cl)c(NS(C)(=O)=O)c3)cc12`, the growth in experiment [1] was 28.5%; in experiment [2], 36.9%; in [3], 0.949% (active); in [4] it was 28.2%; in experiment [5] it was 18%; in experiment [6], -14% (active). The growth in [7] is 32.1%; in experiment [8], 11%; in [9], 16.8%; in [10], 12.1%; in experiment [11], 32.1%; in [12] it was 54.3%. Further, the growth in [13] is 0.126% (active); in experiment [14], 17.4%; in [15] it was -31.6% (active); in experiment [16] it was 35.4%; in [17], 5.34% (active); in experiment [18], -15.3% (active). Further, the growth in [19] is 6.42% (active); in experiment [20], 19.5%.

Turning to `C1=C\COCc2cc(ccc2OCCN2CCCC2)Nc2nccc(n2)-c2cccc(c2)COC/1`, the growth is -17.3% (active) in [1]; -64.9% (active) in [2]; -8.53% (active) in [3]; -18.1% (active) in [4]; -34.5% (active) in [5]; -0.764% (active) in [6]. Further, the growth in experiment [7] was -58.1% (active); in [8], -17.3% (active); in [9] it was 1.51% (active); in [10] it was -82% (active); in experiment [11] it was 13.7%; in [12] it was 1.93% (active). For the same compound, the growth in experiment [13] is -79.3% (active); in experiment [14], -1.88% (active); in [15], -74.8% (active); in [16], -0.949% (active); in [17], -33.8% (active); in experiment [18], -83.7% (active). Further, the growth in experiment [19] was -75.1% (active); in [20] it was -59.4% (active).

`Cc1cc(-c2cc(O)ccc2Cl)cc2nnc(Nc3ccc(OCCN4CCCC4)cc3)nc12`: the growth in [1] was -63.2% (active); in experiment [2], -51.7% (active); in experiment [3], -94.4% (active); in experiment [4] it was -66.1% (active); in [5], -81.6% (active); in experiment [6] it was -69.1% (active). Also, the growth in [7] was -49.5% (active); in [8], -70.7% (active); in experiment [9], -60.6% (active); in experiment [10] it was -61.4% (active); in [11], -89.4% (active); in experiment [12], -63.9% (active). Also, the growth in experiment [13] was -68.4% (active); in experiment [14], -80.5% (active); in [15], -73.4% (active); in experiment [16] it was -69.8% (active); in experiment [17], -76.3% (active); in experiment [18] it was -86.8% (active). In addition, the growth in [19] was -75.9% (active); in [20], -51.8% (active).

In the case of `CCS(=O)(=O)N1CCN(c2ccc(Nc3ncc(C(N)=O)c(NC4CC4)n3)cc2)CC1`, the growth in experiment [1] is 75.9%; in experiment [2] it was 73.1%; in experiment [3] it was 79.4%; in [4], 59.3%; in experiment [5], 60.3%; in [6] it was 87.4%. The growth in experiment [7] was 59.2%; in [8], 62.2%; in experiment [9] it was 89%; in experiment [10], 1.91% (active); in [11], 88.5%; in [12], 56.4%. For the same compound, the growth in experiment [13] is 76.7%; in experiment [14] it was 69.6%; in experiment [15], 25.8%; in experiment [16], 75.5%; in experiment [17], 61.9%; in [18] it was 53.5%. The growth in experiment [19] is 101%; in experiment [20] it was 59.5%.

As for `CCn1cc(-c2ccnc3[nH]c(-c4cccc(CN(C)C)c4)cc23)c(-c2ccc(NC(=O)N(C)C)cc2)n1`, the growth is 17.6% in experiment [1]; 32.3% in [2]; 38.7% in experiment [3]; 15% in experiment [4]; 9.19% (active) in experiment [5]; -13.3% (active) in [6]. Moreover, the growth in experiment [7] was 6.18% (active); in [8] it was 14.9%; in experiment [9] it was 35.1%; in [10] it was -26.9% (active); in experiment [11], 40.2%; in [12] it was 1.59% (active). The growth in experiment [13] was 46.9%; in experiment [14] it was 14%; in experiment [15], -24.8% (active); in [16], 33.5%; in [17] it was 16.1%; in experiment [18], 5.58% (active). Also, the growth is 40.8% in [19] and 21.4% in [20].

On to `CCN(CCCOc1ccc2c(Nc3cc(CC(=O)Nc4cccc(F)c4)[nH]n3)ncnc2c1)CCOP(=O)(O)O`, for which the growth was 73.4% in [1]; 93.8% in experiment [2]; 68.5% in experiment [3]; 56.7% in [4]; 45% in experiment [5]; 87.6% in [6]. For the same compound, the growth in [7] was 44%; in experiment [8], 44.1%; in experiment [9], 86.5%; in experiment [10] it was -7.95% (active); in [11], 88.5%; in [12], 48.4%. Moreover, the growth was 31.9% in experiment [13]; 79.5% in experiment [14]; 96.7% in experiment [15]; 76% in experiment [16]; 73.5% in experiment [17]; 48.8% in [18]. In addition, the growth in [19] is 49.9%; in experiment [20], 45.1%.

In the case of `O=C(NC1CCNCC1)c1[nH]ncc1NC(=O)c1c(Cl)cccc1Cl`, the growth in experiment [1] is -12.1% (active); in experiment [2] it was 0.903% (active); in [3], 5.64% (active); in experiment [4], -18.5% (active); in [5], 8.4% (active); in experiment [6], -6.06% (active). For the same compound, the growth in [7] is -23% (active); in [8], 8.09% (active); in experiment [9] it was 2.33% (active); in [10] it was -35.9% (active); in experiment [11], 12.3%; in [12] it was 5.78% (active). In addition, the growth in [13] is -38.8% (active); in experiment [14], 1.88% (active); in experiment [15], -50% (active); in experiment [16], 9.79% (active); in experiment [17], 8.53% (active); in experiment [18], -41.9% (active). Besides, the growth was -6.15% (active) in [19] and 9.93% (active) in [20].
